Rows were chosen to be rich in hits. Some 11% of all compounds tested hit in one or more screens of this group.
NS1 function inh = qHTS Assay for Inhibitors of Influenza NS1 Protein Function | AID 2326, 2010 | actives 0.4% (n = 270,000) | Potency, µM (titrated, usually from 46.1 µM), inactives show at the top dose activity, positive = more growth; calls by dose curve; also: potency is read from the fitted curve at half-maximal effect; actives are rising curves; nearly all actives have a fitted effect of over 50% in size
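Compounds were scored for reversing the slow growth caused by influenza A NS1 in S. cerevisiae, measured by optical density at 600 nm. Assay medium contained 2% galactose at pH 6.0; NS1-free yeast of the same strain were the positive control.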
AMA1-RON2 inh = qHTS for Inhibitors of AMA1-RON; Towards Development of Antimalarial Drug Lead: Primary Screen. actives 0.2% (n = 360,000). AlphaScreen AMA1-biotinylated RON2 peptide binding. Potency, µM (highest dose often 58.2 µM), for inactives: at the highest dose activity change, negative = inhibition, most hits filed as inhibitors. AID 720542, 2013. Plasmodium falciparum AMA1 (3D7) - RON2 peptide interaction;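 also: potency is read from the fitted curve at half-maximal effect; 0% = vehicle wells and -100% = peptide control; nearly all actives have a fitted effect of over 45% in size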
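AMA1 (3D7) with his tag at 25 nM final met compounds first, then biotinylated RON2 peptide at 25 nM; detection used donor plus acceptor beads, 10 µg/mL apiece, read by AlphaScreen after 30 min at room temperature.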
Pf growth 96h = Primary qHTS for delayed death inhibitors of the malarial parasite plastid, 96 hour incubation | P. falciparum luciferase reporter growth, 96 h | Potency, µM (series often up to 28.7 µM), without a hit: at the highest dose activity change, negative = inhibition, most hits filed as inhibitors | actives 6.9% (n = 320,000) | AID 504834, 2011; also: potency is read from the fitted curve at half-maximal effect; % is scaled to controls: 0 for no effect and ±100 for the full control effect
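Parasite growth measured via integrated firefly luciferase reporter in P. falciparum. Infected erythrocytes at 2% hematocrit, 0.05% parasitemia final were treated 96 hours at 37 C under 5% CO2, and luminescence was read.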
Sm TGR inh = qHTS Assay for the Inhibitors of Schistosoma Mansoni Peroxiredoxins | Schistosoma mansoni thioredoxin glutathione reductase (TGR), Q962Y6 | purified TGR, DTNB reduction, TNB absorbance 405 nm | Potency, µM (doses to about 114 µM), without a hit: at the top dose activity change, negative = inhibition, actives largely listed as inhibitors | actives 3% (n = 360,000); also: potency is read from the fitted curve at half-maximal effect; % is scaled to controls: 0 for no effect and ±100 for the full control effect; nearly all actives have a fitted effect of over 60% in size
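First, TGR (20 nM dispensed) and NADPH were mixed with compound. Second, a 15 min room-temperature incubation followed. Third, further NADPH and then DTNB were added to start the reaction. Finally, TNB absorbance was monitored kinetically.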
Pf growth 48h = Primary qHTS for delayed death inhibitors of the malarial parasite plastid, 48 hour incubation. actives 5.9% (n = 310,000). Potency, µM (top dose mostly 28.7 µM), for the others: at the top dose activity change, negative = inhibition, most hits filed as inhibitors. P. falciparum luciferase growth in erythrocytes, 48 h. AID 504832, 2011; also: potency is read from the fitted curve at half-maximal effect; % is scaled to controls: 0 for no effect and ±100 for the full control effect
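Luciferase-expressing parasites in RBCs, 2% Hct / 0.1% parasitemia final; RPMI 1640 + 0.5% Albumax; 37 C, 5% CO2, one generation; luminescence read-out, lower signal = inhibition.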
NS1 inh valid = Assay for Inhibitors of Influenza NS1 Protein Function: Hit Validation; activity change, negative = inhibition, % at 32.9 µM; 1,400 tested, under 10 active; shares compounds with NS1 function inh; influenza NS1 function cell assay, 15-point titration; AID 492980, 2010; calls by dose curve; also: 0% is about no effect
Flu PR8 replic = Assay for Inhibitors of Influenza NS1 Protein Function: Influenza virus replication assay in MDCK cells infected with virus A/PR/8/34. AID 504647, 2011. MDCK infected influenza A/PR/8/34, virus titer TCID50; hits give low values. virus titer (log TCID50), log10 TCID50 at 5 µM. actives 30% (n = 95). shares compounds with NS1 function inh; call rule not given here
Numbers without * were called inactive; ? = inconclusive; · = no result given; [ ] = remark or other dose. Unless noted, calls follow the shape of the dose curve; as a rule, active = well fitted curve in the direction sought with a large enough effect; inconclusive = small, poorly fitted or top-dose-only effect, or another doubt; inactive = no such curve, though single readings can be large; an effect the other way counts as inactive or inconclusive.

SMILES	NS1 function inh	AMA1-RON2 inh	Pf growth 96h	Sm TGR inh	Pf growth 48h	NS1 inh valid	others
O=C1c2cccc3c(N4CCOCC4)c([N+](=O)[O-])cc(c23)C(=O)N1c1cccc2ccccc12	?	0%	10µM*	-1%	?	-2
CCCC(C)NC(=O)c1ccc2[nH]c3c(c2c1)CC(C)CC3 (stereo not given)	11µM*	-3%	3.3µM*	-2%	4.7µM*	1
CCOC(=O)C1=C(CSc2nc(-c3ccccc3)ccc2C#N)OC(N)=C(C#N)C1c1cccnc1 (stereo not given)	10µM*	16%	?	-22%	·	1
CCOCCCn1c(=NC(=O)c2cccnc2)c(C(=O)OCC)cc2c(=O)n3ccccc3nc21	3%	11%	?	-31%	?	·
CCc1nc2c(OCc3c(C)noc3C)cccn2c1N(C)C(=O)c1ccccc1F	·	6%	·	·	·	·
O=C(NC1CCCCC1)C(c1ccccc1)N1CCOCC1 (stereo not given)	10%	11%	24%	0%	2%	·
O=C(O)/C=C/c1nc(-c2ccccc2)n2ccccc12	?	19%	42%	2.5µM*	112%	-1
CC(/C=N/NC(=O)CSc1nnc(SCc2ccccc2)s1)=C\c1ccco1	?	6%[2.32 µM]	?	?	-6%	·
Cc1ccc(CCN2CC(C(=O)NCc3ccco3)CC2=O)cc1 (stereo not given)	?	-3%	17%	45µM*	8%	-3
COc1ccc(-c2csc(Nc3ccc(S(=O)(=O)Nc4cc(OC)nc(OC)n4)cc3)n2)cc1	13µM*	-10%	15µM*	-11%	29%	20	Flu PR8 replic=8
Cc1cccc(C)c1NC(=O)C1CCCN1S(=O)(=O)c1ccc2c(c1)n(C)c(=O)c(=O)n2C (stereo not given)	13%	-8%	?	6%	-18%	·
N#C/C(=C(/O)CSc1nnc(Cc2cccs2)n1C1CCCCC1)c1nc2ccccc2[nH]1	18µM*	41%	65%	-9%	6.6µM*	-15
Cc1cc(S(=O)(=O)N2CCCCC2)ccc1OCC(=O)Nc1ccccc1	-20%	0%	-12%	6%	?	·
CC(=O)c1ccc(S(=O)(=O)N2CCN(C(=O)CN3C(=O)NC4(CCCC4)C3=O)CC2)cc1	·	-8%	0%	-4%	17%	·
CC(C)(C)C(=O)Nc1ccc(C(=O)N/N=C/c2ccccc2OC(=O)c2ccc(Cl)cc2)cc1	10µM*	22%	?	-7%	?	21
O=C(Cn1nnc(-c2ccccc2Cl)n1)Nc1cccc(S(=O)(=O)N2CCCC2)c1	·	-4%	·	·	·	·
CC(=O)Nc1ccc(S(=O)(=O)Nc2nc3ccccc3nc2Nc2cccc(S(N)(=O)=O)c2)cc1	3%	39%	-13%	-24%	-1%	·
Cc1[nH]c2ccccc2c1/C=N/Nc1ccc([N+](=O)[O-])cc1	5%	-27%	-5%	-9%	?	·
O=C(NCC(F)(F)F)c1ccc2sc([C@H]3C[C@H](O)[C@@H](CO)O3)nc2c1	·	9%	·	·	·	·
COc1cccc2c(=O)c(C(=O)NCc3cccs3)c[nH]c12	1.4µM*	56%	3%	7%	31%	-4
CC1(C)Cc2c(c(N3CCOCC3)nc3sc(-c4ccc(C(=O)O)o4)c(N)c23)CO1	?	-6%	100%	?	12µM*	12
Cc1cc(OC(C)C(=O)NCc2ccccn2)c2c(C)c(Cc3ccccc3)c(=O)oc2c1 (stereo not given)	4%	10%	-10%	-9%	?	·
CCOC(=O)COc1c(OC)cc(Cl)cc1C1Nc2ccccc2C(=O)N1c1ccc(F)cc1 (stereo not given)	13µM*	-4%	-12%	17%	-3%	-24
COCCNS(=O)(=O)c1cc(-c2nn(C)c(=O)c3ccccc23)ccc1C	-4%	-15%	·	-14%	-5%	·
COc1ccc(C(=O)O)cc1S(=O)(=O)Nc1ccc(N2CCCCC2)cc1	·	-1%	·	·	·	·
SMILES	NS1 function inh	AMA1-RON2 inh	Pf growth 96h	Sm TGR inh	Pf growth 48h	NS1 inh valid	others
CCOc1ccc(NC(=O)CS(=O)CC(=O)N(CC(=O)NC(C)(C)C)C2CCCC2)cc1 (stereo not given)	-11%	6%	?	-13%	0%	·
COc1ccc(NC(=O)c2nn(C)c(=O)c3ccccc23)cc1S(=O)(=O)Nc1ccccc1Cl	2%	-6%	-15%	8%	-10%	·
CCOc1cc(C=NN2CCCCCC2)ccc1O	·	-21%	·	·	·	·
COc1ccc(NC(=O)CCCc2nnc3n(C(C)C)c(=O)c4sccc4n23)cc1Cl	·	·	·	3%	·	·
O=C(C[n+]1cc2ccccc2c2ccccc21)c1ccccc1	?	-10%	·	-5%	-71%	4
CCNC(=S)NCc1ccc2[nH]c(C)cc2c1	11µM*	-13%	-26%	-18%	36%	20
C=CCn1c(SCC(=O)NCc2ccco2)nc2sc3c(c2c1=O)CCCC3	0%	-5%	?	-20%	·	·
CC1=NN(Cc2cc(C(C)(C)C)c(O)c(C(C)(C)C)c2)C(=O)C1	14µM*	51%	1%	11%	-17%	?
Cc1ccc(C(=O)Nc2ccccc2C(=O)O)cc1S(=O)(=O)NC1CCCCC1	14µM*	-3%	0%	3%	2%	30	Flu PR8 replic=7.7
COC(=O)c1ccc(NC(=S)NCCCn2ccnc2)cc1	6%	-12%	-16%	·	-15%	·
CN(C(=O)Nc1cccc([N+](=O)[O-])c1)c1ccccc1	·	6%	·	·	·	·
O=C(Nc1ccc(Cl)c(-c2nc3ccccc3[nH]2)c1)c1ccc2c(c1)OCO2	?	-5%	?	-10%	-5%	·
COc1ccccc1/C=C(\NC(=O)c1ccc(OC)c(OC)c1)C(=O)Nc1ccc([N+](=O)[O-])cc1	13µM*	-9%	?	0%	-4%	13
Cc1cc(C)c(OCCN2C(=O)NC(C)(C)C2=O)c(Cl)c1	?	12%	?	-19%	·	-32
Cc1ccc(S(=O)(=O)Nc2ccccc2C(=O)OC(C)C(=O)Nc2ccc3ccccc3c2)cc1[N+](=O)[O-] (stereo not given)	4.5µM*	2%	?	1%	-10%	-10
